# PG9 Ab binder – binds the HIV-1 gp120 antibody PG9; TR-FRET gp120-PG9 antibody binding; inhibition, % at 6.7 µM; hit rate 0.43% among 360,000; AID 624416; in the data active means inhibition above about 8.5%
# EP2 mod – modulators of human EP2 prostaglandin E2 receptor; P43116; EP2-expressing cells, cAMP HTRF FRET, PGE2 co-stimulation; induction, % at 25 µM; hit rate 0.83% among 260,000;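 active means compounds whose cAMP rise, as percent of the full-agonist control response, exceeds 60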;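 further: rat C6 glioma line stably carrying human EP2 under a CMV promoter; the protocol text gives 20 µM as final concentration; 100% = response of wells given 1 µM PGE2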
# Target sequence (P43116 whole entry, looked up): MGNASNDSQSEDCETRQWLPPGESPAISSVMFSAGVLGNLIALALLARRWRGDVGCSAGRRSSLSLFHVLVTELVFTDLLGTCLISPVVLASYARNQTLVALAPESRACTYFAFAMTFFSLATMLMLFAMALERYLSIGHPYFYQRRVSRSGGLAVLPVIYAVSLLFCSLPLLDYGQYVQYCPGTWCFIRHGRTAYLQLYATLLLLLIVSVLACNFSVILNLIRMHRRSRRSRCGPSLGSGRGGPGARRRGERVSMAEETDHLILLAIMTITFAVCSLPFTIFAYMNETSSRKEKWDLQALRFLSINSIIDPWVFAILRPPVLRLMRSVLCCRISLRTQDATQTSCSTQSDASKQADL
# EP2 antag – blocks the human prostaglandin E2 receptor EP2 | P43116 | inhibition, % at 25 µM | C6 glioma cells expressing human EP2, cAMP TR-FRET; cells stimulated with saturating PGE2 | hit rate 0.52% among 260,000 | AID 1422;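 active means percent inhibition above 40 after rounding to a whole number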;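 further: rat C6 glioma host cells with rolipram phosphodiesterase inhibitor present; the protocol text gives 20 µM as final concentration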
# NR1D1 modulator – modulates human Rev-erb alpha binding to DNA. Rev-erbα–FITC-DNA binding, fluorescence polarization, 90 min. activity, % at 10 µM. hit rate 0.79% among 370,000. AID 1259318;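 active means activity above about 14%, limit read from the data; passing the limit was not always enough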;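 further: 0% = DMSO wells with 35 nM protein and 100% = DMSO wells with 750 nM protein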
# SKN-1 inh – inhibitors of C. elegans SKN-1; C. elegans VP596 Pgst-4::GFP/RFP ratio, acrylamide-induced, 24 h; inhibition, % at 21.8 µM; hit rate 0.49% among 360,000; AID 624304;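 active means interference check ratio from 0.5 to 1.5 plus GFP to RFP signal ratio inhibition reaching or exceeding a fixed threshold, cut at about 30% in these data, passing the limit was not always enough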
# RAM network inh – inhibitors of the yeast RAM network; S. cerevisiae dse1pr::URA3 reporter, 5-FOA growth OD615, 2 d; analog-sensitive cbk1-as2 kinase mutant strain; inhibition, % at 50 µM; hit rate 1.8% among 190,000; AID 868;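 active means inhibition above a set limit, 3 SD over mean compound inhibition, cut at about 8.4% in these data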;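 further: 0% = DMSO-only wells with no growth and 100% = 10 µM 1-NA-PP1 full growth; inhibition rescues growth on 5-FOA so higher OD means more RAM inhibition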
# PG9 binder conf – PG9 antibody binding, confirmed; TR-FRET PG9 antibody binding, biochemical; shares compounds with PG9 Ab binder; hit rate 90% among 1,500; inhibition, % at 6.7 µM; in the data active means inhibition above about 9%
# PGV04 counter – PGV04 control antibody binding, counter-screen | inhibition, % at 6.7 µM | TR-FRET PGV04 antibody-gp120 binding, biochemical | shares compounds with PG9 Ab binder | hit rate 95% among 1,500; in the data active means inhibition above about 9.5%
# PG9 bind DR – small molecules binding HIV-1 gp120 antibody PG9. shares compounds with PG9 Ab binder. TR-FRET PG9 antibody-gp120 binding inhibition. IC50, µM. 95 tested, under 10 active. AID 651848; in the data active means IC50 below about 10 µM
# PGV04 binding DR – PGV04 binding, dose response counter-screen; shares compounds with PG9 Ab binder; hit rate 20% among 95; AID 651937; IC50, µM; TR-FRET binding to control antibody PGV04
# PG126 DR counter – counter-screen for PG9 binders: binding to control antibody PG126; TR-FRET binding to antibody PG126, counterscreen; shares compounds with PG9 Ab binder; IC50, µM; hit rate 20% among 95
# Starred values were filed as active, the others as inactive; i = inactive; . = no result given. In the library only some 2.9% were active in any assay of this set; here they are far more common. Unless noted, no stated cut-off is given here; in the data, active means IC50 below about 9 µM; inactive means the rest.
SMILES,PG9 Ab binder,EP2 mod,EP2 antag,NR1D1 modulator,SKN-1 inh,RAM network inh,PG9 binder conf,PGV04 counter,others
O=C1C(=O)N(CCCn2ccnc2)C(c2cccc(Br)c2)/C1=C(\O)c1ccc2c(c1)OCCO2 (stereo not drawn),27*,.,.,-4,-6,.,45*,40*,PG9 bind DR=i;PGV04 binding DR=5.4*;PG126 DR counter=8*
COCCN(CCOC)S(=O)(=O)c1ccc(C(=O)Nc2nc(-c3ccncc3)cs2)cc1,16*,-29,16,8,6,0,16*,21*,
CCc1cccc(C)c1NC(=O)CSc1nc(-c2ccccc2F)nc2nc[nH]c12,2,-2,3,2,2,4,.,.,
CCC1(C)Cc2ccccc2-c2[nH]c(=S)[nH]c(=O)c21 (stereo not drawn),32*,.,.,-1,6,.,6,8,
COc1ccc(C(=O)Nc2ccccc2C(=O)N(Cc2ccco2)C(C(N)=O)C(C)C)cc1 (stereo not drawn),9.9*,27,7,24,1,2,19*,16*,PG9 bind DR=>67;PGV04 binding DR=i;PG126 DR counter=>67
Cc1ccc2nc(SCC(=O)NCC3CCCO3)c(C#N)cc2c1 (stereo not drawn),13*,0,11,-2,-5,2,22*,36*,
O=C1C(=O)N(Cc2cccnc2)C(c2cccc(O)c2)/C1=C(\O)c1ccc2c(c1)OCCO2 (stereo not drawn),9.0*,.,.,1,-3,.,10*,20*,
O=C1C(=O)N(CCCn2ccnc2)C(c2ccc(Cl)cc2)/C1=C(\O)c1ccc2c(c1)OCCO2 (stereo not drawn),27*,.,.,1,-2,.,16*,21*,
CCCC(NC(=O)c1cc2c([nH]c1=O)CCCCC2)c1ccc2c(c1)OCCO2 (stereo not drawn),.,-1,6,.,.,.,.,.,
O=C(C1=C(O)C(=O)N(CCN2CCOCC2)C1c1ccc(F)cc1)c1cc2ccccc2o1 (stereo not drawn),11*,.,.,2,3,.,17*,22*,
N=C1C(c2nc3ccccc3s2)=C(O)CN1c1ccc(Cl)cc1,.,-45,17,.,.,.,.,.,
COc1ccc2nc(NC(=O)CSc3nc4ccccc4o3)sc2c1,21*,11,8,18,0,4,27*,45*,
COc1ccc(-c2c(C)oc3c(CN4CCCCC4C)c(O)ccc3c2=O)cc1 (stereo not drawn),1,.,.,1,20,.,.,.,
CCOC(=O)c1[nH]c2ccc(OC)cc2c1NC(=S)N1CCN(c2cccc(Cl)c2)CC1,55*,-20,9,-3,2,8,16*,30*,
CN(C)c1cc[n+](CC(=O)N(C2CCCCC2)C2CCCCC2)cc1,.,20,9,.,.,.,.,.,
O=C(Cn1c(=S)[nH]c2ccccc2c1=O)N1CCN(c2ccc(F)cc2)CC1,11*,-45,6,9,-21,5,16*,26*,
Cc1ccc(C(=O)C2=C(O)C(=O)N(CC3CCCO3)C2c2ccccc2F)o1 (stereo not drawn),13*,.,.,2,9,.,23*,31*,
O=S(=O)(c1ccc(F)c(F)c1F)N1CCN(c2ncnc3sccc23)CC1,11*,.,.,0,6,.,8,16*,
CCOc1ccc(NC(=O)Cn2cc(C(=O)CC)c3ccccc32)cc1,.,.,.,.,6,.,.,.,
Cc1ccc2cc(CN(C(=O)c3cccc(F)c3)C3CCCC3)c(=O)[nH]c2c1,.,29,13,.,.,.,.,.,
COc1cc(-c2ccc3c(=O)c4ccccc4n(C)c3c2)cc(OC)c1OC,0,.,.,-5,-1,.,.,.,
Cc1cccc(-n2c(SCC(N)=O)nc3c(c2=O)C2(CCCC2)Cc2ccccc2-3)c1,19*,59,12,-3,7,8,20*,25*,
O=C(Cn1cnc2c(NCc3ccccc3)ncnc21)NCc1ccc2[nH]ccc2c1,33*,.,.,4,-1,.,16*,29*,
CCN(CC(=O)NC(C)C)Cc1nc2c(Br)cc(Br)cc2c(=O)[nH]1,23*,65*,13,5,-2,.,40*,52*,
CC(Oc1ccc(Cl)cc1)c1ccnn1S(=O)(=O)c1ccc(Cl)cc1 (stereo not drawn),-1,14,11,5,-1,3,.,.,
SMILES,PG9 Ab binder,EP2 mod,EP2 antag,NR1D1 modulator,SKN-1 inh,RAM network inh,PG9 binder conf,PGV04 counter,others
COC(=O)c1c(S(N)(=O)=O)c2ccccc2n1C,2,4,7,-4,-5,0,.,.,
CS(=O)(=O)Nc1cccc(NC(=O)c2ccc(-c3ccc(F)c(F)c3)c3ccoc23)c1,-2,.,.,5,14,.,.,.,
O=C(CSc1nc2ccccc2c(=O)[nH]1)NCc1ccc(Cl)cc1,12*,-8,.,-1,6,1,24*,27*,
CN1[C@@H](C(=O)Nc2ccc(F)cc2F)C[C@@H](c2cccs2)NS1(=O)=O,.,-25,.,.,.,.,.,.,
Cc1ccc2[nH]c(=O)c(CN(CC3CCCO3)C(c3nnnn3CC3CCCO3)C(C)C)cc2c1 (stereo not drawn),.,-4,8,.,.,.,.,.,
CN(C)c1ccc(-c2cccc(C3CC=CC4C3C(=O)N(Cc3ccccc3)C4c3ccc4ccccc4c3)c2)cc1 (stereo not drawn),26*,-12,-3,9,-9,.,36*,48*,
Cc1cc(N/N=C\c2ccccc2)nc(-c2ccccc2O)n1,-2,7,15,4,5,2,.,.,
CCOC(=O)c1[nH]c2ccc(OC)cc2c1NC(=S)N1CCN(c2ccccc2)CC1,11*,1,14,9,8,4,3,9.5*,
CC(C)=CC(=O)Nc1nnc(-c2cccs2)s1,.,-42,10,.,.,.,.,.,
COc1ccc(OC)c(-n2nnnc2SCC(=O)Nc2ccc(N(C)C)cc2)c1,.,-7,9,.,.,.,.,.,
COc1ccc(C(=O)/C=C2/Sc3cc4c(cc3N2C)OCO4)cc1,40*,28,77*,1,-5,2,56*,49*,PG9 bind DR=>67;PGV04 binding DR=2.4*;PG126 DR counter=2.4*
Cc1oc(-c2ccccc2)cc1C(=O)Nc1ccccc1,0,-33,13,2,4,4,.,.,
O=C(Nc1ccc(F)cc1)c1cc(-c2ccccn2)nc2c(Cl)cccc12,18*,.,.,5,11,.,33*,69*,
Cn1cc(-c2cc(C(=O)NC3(c4ccccc4)CCCC3)[nH]n2)cn1,.,-44,10,.,.,.,.,.,
